In all, about 300,000 compounds went through this assay and about 2,700 (0.9%) were called active.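 Rule for the calls: active = mean inhibition of at least 30% with at least half of replicates also reaching 30%; inconclusive = no clear call, values can overlap the other calls; inactive = the rest.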 For the sample, actives were picked, then their nearest neighbours and some compounds at random.
target: Golgi-associated PDZ and coiled-coil motif-containing protein (Homo sapiens) (UniProt Q9HD26); test: untagged CAL PDZ binding inhibitors, primary screen, biochemical, fluorescence polarization, HTS (AID 602252); settings: purified CAL PDZ, TMR-peptide fluorescence polarization, 1 h; at 24.9 µM; stronger effect = higher value;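 note: 0% = DMSO neutral control and 100% = excess unlabeled competitor peptide PRC23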

inhibition, active:
CCOC(=O)c1sc2nc(CSc3ccccc3)[nH]c(=O)c2c1C 82.4%, Cc1c([N+](=O)[O-])c(N)nn1C 46.7%, OC(CNCCc1ccc(Cl)cc1Cl)COc1ccccc1 (stereo not drawn) 64.2%, Clc1ccc(C[n+]2cc(-c3ccc(Cl)cc3)n3c2CCC3)cc1 36.9%, CCO[C@H]1OC(C(=O)N2CCOCC2)=C[C@@H](c2ccc3c(c2)OCO3)[C@@H]1CCCO 31.2%, Cc1c(NC(=O)CCCOc2ccccc2)cccc1[N+](=O)[O-] 47.4%, O=C(Nc1nnc(CCc2ccccc2)s1)C1CCCO1 (stereo not drawn) 32%, O=C(NC1CCCC1)C1CC(=O)N(c2ccc(F)cc2)C1 (stereo not drawn) 53.1%, O=C(OCC(=O)N1CCOCC1)c1ccc(N2CCOCC2)c([N+](=O)[O-])c1 53.8%, COc1ccc(/C=C/c2noc(-c3ccccc3OC(C)=O)n2)cc1 87%, COC1=CC(=O)OC(c2ccc(OC)cc2)C1 (stereo not drawn) 45%, Cn1c(CCN2CCCCCC2)nc2cc(NC(=O)Nc3ccccc3)ccc21 49.1%, O=C(CSc1cccc[n+]1[O-])c1ccc(Cl)cc1 51.8%, COc1cc(OC)cc(C(=O)NCC(=O)N2CCCCCCC2)c1 59.5%, COc1cccc(OCc2cc(C(=O)N3CCN(C(=O)c4ccco4)CC3)no2)c1 139%, O=C(O)c1ccc(S(=O)(=O)N2CCOCC2)o1 32.5%

inhibition, inactive:
O=C(NCc1ccccc1)c1cccc(NC(=O)C2CCCCC2)c1 -1.61%, CN(C)c1ccc(CSc2ccccc2)cc1 -6.85%, CC(C)Cc1nnc(NC(=O)CCc2ccccc2)s1 -1.93%, CCCCn1c(=S)[nH]c2ccccc2c1=O -2.2%, O=C1C=CN2CCCC2CC1 (stereo not drawn) -1.74%, CN(C)C(=S)N=c1ssc(=S)n1Cc1ccco1 -2.26%, O=C(Nc1cccc(S(=O)(=O)N2CCOCC2)c1)C12CC3CC(CC(C3)C1)C2 -2.14%, CCCC(O)(c1ccccc1)C(c1ccccc1)c1ccccn1 (stereo not drawn) -2.63%, CCOC(=O)C1=C(C)N(C[C@@H]2CC[C@@H](Cc3ccc(-c4ccccc4)cc3)O2)C(=O)NC1c1ccc([N+](=O)[O-])cc1 (stereo partly drawn) -2.42%, CCC(C)NC(=O)CN(C1CCCCC1)S(C)(=O)=O (stereo not drawn) 7.29%, COc1ccc(C(=O)NCc2nnc(SCC(=O)Nc3cccc(OC)c3)o2)cc1 -4.41%, O=[N+]([O-])c1cccc(C=NN=Cc2ccccc2O)c1 6.22%, CCOC(=O)c1c(NC(=S)NC)sc2c1CCCC2 2.4%, CCCCN(CC(=O)Nc1cccc(S(=O)(=O)N2CCCC2)c1)Cc1nc2ccccc2c(=O)[nH]1 -3.98%, CN(c1ccccc1)S(=O)(=O)c1ccc(C(=O)N2CCN(c3ccccc3Cl)CC2)cc1 -2.37%, O=C(C[C@H]1C/C=C\C[C@@H](NC(=O)OCC2c3ccccc3-c3ccccc32)C(=O)O[C@@H](c2ccccc2)CNC1=O)N[C@H](CO)Cc1ccccc1 3.89%, C=CC(=O)Nc1ccc(Nc2ccnc(Nc3ccc(N4CCN(C)CC4)cc3)n2)cc1 -0.863%, O=C(Oc1ccccc1Cl)c1ccc(N2CCOCC2)c([N+](=O)[O-])c1 -0.07%, CSCCC1NC(=O)N(CC(=O)Nc2cccc(S(=O)(=O)N3CCCCCC3)c2)C1=O (stereo not drawn) -13.3%, O=C(COc1ccc(/C=N/NC(=O)c2ccc(O)cc2)cc1)Nc1ccc([N+](=O)[O-])cc1 -1.35%, O=C(NCc1ccc2c(c1)OCO2)c1cc(F)c(F)cc1Cl -5.1%, O=C(CSC(=S)N1CCOCC1)c1ccccc1 0.137%, C=CCCC(=O)N1C[C@H]2CON(C)[C@H]2C[C@H]1c1cccc(Nc2ccccc2)c1 1.45%, O=C(c1cc(S(=O)(=O)N2CCOCC2)ccc1Cl)N1CCOCC1 -1.76%, CN(C(=O)c1cccc(NC(=O)C2CCN(C(=O)OC(C)(C)C)CC2)c1)C1CCC1 -3.04%, CC[C@]12c3[nH]c4cc(CCC(=O)N(C)C)ccc4c3CCN1C(=O)[C@@H](CC(=O)NCC13CC4CC(CC(C4)C1)C3)C[C@@H]2C(=O)N1CCN(C(=O)C2CC2)CC1 5.74%, O=C(Nc1cc(S(=O)(=O)Nc2ccc(Cl)cc2)ccc1O)c1ccc(F)cc1F -2.45%, CC(=O)c1c(C)[nH]c(C(=O)OCC(=O)Nc2c(C)cccc2C)c1C 4.23%, O=C1c2ccccc2C(=O)C1C(=O)C1CC1 -5.16%, CCOC(=O)C(C)n1cnc2sc(C)c(C)c2c1=O (stereo not drawn) -4.48%, O=C(Nc1ccc2ccccc2c1[N+](=O)[O-])c1ccccc1 0.89%, COc1cc(OC)cc(-c2cc3ccc(F)cc3cn2)c1 -1.91%, CCNC(=S)Nc1cccc(Cl)c1C -2.42%, COc1cccc(CN(C)CC(=O)Nc2ccccc2C(=O)Nc2ccccc2)c1 -7.24%, COc1ccc(C2CC(=O)NC(=O)C2)cc1 -5.54%, C/C=C/c1ccc(OCC(=O)NNC(=O)CN(C)S(=O)(=O)c2ccc(C)cc2)c(OC)c1 -0.216%, CC1(C)C(=O)CCC2(C)C1=CCC1C2C(=O)CC2(C)C1CCC2(O)C(=O)CO (stereo not drawn) -4.84%, CC(=O)Nc1ccc(S(=O)(=O)Nc2ccc(N3CCCCC3)cc2)cc1 -0.222%, CCCCN1CC(COCc2ccccc2)OCCS1(=O)=O (stereo not drawn) -4.9%, CCOc1ccc(S(=O)(=O)N2CCN(C(=O)c3oc4ccccc4c3C)CC2)cc1 2.11%, CC(=O)c1ccc(NC(=O)C(C)OC(=O)c2ccc(NS(=O)(=O)c3ccc4[nH]c(=O)[nH]c4c3)cc2)cc1 (stereo not drawn) -8.65%, C=CCOc1ccc(/C=C2/C(=O)ON=C2C)cc1OCC -3%, CC(OC(=O)CCCOc1ccccc1)C(=O)Nc1ccc(Cl)cn1 (stereo not drawn) -3.1%, Cc1ccc(OCC(=O)Nc2ccc(S(=O)(=O)Nc3ccccn3)cc2)cc1 -5.23%, COc1cc(C(=O)CCc2ccc3c(c2)OCO3)cc(OC)c1OC -5.96%, CC(C)Cn1cnc2c(SCc3ccc(Cl)cc3)nc(N)nc21 -5.42%, CCn1c(SCC(=O)Nc2ccc3c(c2)OCCO3)nnc1-c1ccncc1 -1.31%, Cc1ccc(S(=O)(=O)N(C)C)cc1NC(=O)CN1c2cccc3cccc(c23)S1(=O)=O 1.34%, Cc1ccc(C2(C)NC(=O)N(CC(=O)N3CC(=O)Nc4ccccc43)C2=O)cc1 (stereo not drawn) -3.12%, COC(=O)[C@]1(Cc2ccccc2)N[C@H](CN(C)S(=O)(=O)c2ccc(F)cc2)[C@@H]2C(=O)N(Cc3ccccc3)C(=O)[C@@H]21 -4.16%, COC1C(CO)OC(n2cnc3c(=S)nc(N)[nH]c32)C1O (stereo not drawn) -4.66%, COc1ccc(CNCCCNCc2ccc(OC)c(OC)c2)cc1OC 2.4%, FC(F)(F)c1ccc(-c2cccc3c2C2CC3CCN2Cc2ccccc2)cc1 (stereo not drawn) -2.76%, CC(C(=O)N1CCOCC1)N1c2cccc3cccc(c23)S1(=O)=O (stereo not drawn) 0.599%, CN(CCc1ccccc1)C(=O)c1cccc(NC(=O)Cc2cccc(NC(=O)C3CCCN(C(=O)CCc4ccccc4)C3)c2)c1 (stereo not drawn) -1.89%, COc1ccccc1N1CCN(S(=O)(=O)c2ccc(Cl)cc2)CC1 -4.05%, COc1ccc(C(CNC(=O)c2cccc(S(=O)(=O)Nc3ccc(Br)cc3)c2)N(C)C)cc1 (stereo not drawn) -3.75%, CSc1ccccc1NC(=O)c1cnc2sc(C)cn2c1=O -2.14%, Cc1ccc(S(=O)Cc2ccc(C(=O)N3CCN(C4CCCCC4)CC3)o2)cc1 (stereo not drawn) -1.71%, CCO[C@H]1OC(C(=O)N2CCCCCCC2)=C[C@@H](c2ccc(C(F)(F)F)cc2)[C@@H]1CCCO -1.81%, CN1CCN(C(=O)c2ccc(-c3ccc(Br)cc3)o2)CC1 -4.62%, CN(O)C(=S)c1ccccc1 -3.98%, O=[N+]([O-])c1ccc(COc2ccccc2CN2CCOCC2)cc1 0.702%, COc1ccc(CC(=O)Nc2nc(-c3ccc(F)c(F)c3)cs2)cc1OC -3.84%, Cc1cnc(NC(=O)CSc2c(Cl)cccc2Cl)s1 -4.72%, CCN(CC(=O)NCCCN1CCOCC1)S(=O)(=O)c1cc(Cl)ccc1Cl 6.12%, CN(Cc1ccc(F)cc1)C(=O)COc1ccc2ccccc2c1 -2.25%

Reference: PubChem BioAssay AID602252 (Broad Institute, 2012)
